Where a name gives a salt, the structure may show the parent alone.
Each compound was assayed on Saccharomyces cerevisiae BY4741 SeMeCo community (assay: z-score of subpopulation abundance vs DMSO median, subpopulation auxotrophic for HLM; higher = larger share of this subpopulation than in DMSO controls). Conditions: 10 µM; 24 h; SM minimal medium; subpopulation (auxotrophy): HLM.
Procedure: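 Fluorescent four-plasmid SeMeCo (self-establishing metabolically cooperating S. cerevisiae BY4741 community; plasmids pH-mRuby2, pL-mWasabi, pU-eCFP, pM-TagRFP657) was grown 24 h in minimal SM medium with each Selleck FDA-approved drug at 10 µM in 384-well plates. Cells were fixed and imaged by high-content confocal microscopy. For each auxotrophic subpopulation (and the prototroph), a z-score gives the deviation from the DMSO vehicle-control population median.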

| SMILES | z-score of subpopulation abundance |
| --- | --- |
| C[C@@H](c1ncncc1F)[C@](O)(Cn1cncn1)c1ccc(F)cc1F [Voriconazole] | 41.5 |
| CCOc1cc(N)c(Cl)cc1C(=O)NCC1CN(Cc2ccc(F)cc2)CCO1 (stereo not given) [Mosapride Citrate] | 0.62 |
| Cc1onc(-c2ccccc2)c1-c1ccc(S(N)(=O)=O)cc1 [Valdecoxib] | -0.74 |
| C[N+]1(C)CCC(=C(c2ccccc2)c2ccccc2)CC1 [Diphemanil Methylsulfate] | -0.02 |
| COc1ccc(Cl)cc1C(=O)NCCc1ccc(S(=O)(=O)NC(=O)NC2CCCCC2)cc1 [Glyburide (Glibenclamide)] | -0.04 |
| CCOC(=O)C1=C[C@]2(CC)CCCN3CCc4c(n1c1ccccc41)[C@@H]32 [Vinpocetine] | 0.39 |
| COC(=O)C1=C(C)NC(C)=C(C(=O)OC(C)(C)CN(C)CCC(c2ccccc2)c2ccccc2)C1c1cccc([N+](=O)[O-])c1 (stereo not given) [Lercanidipine hydrochloride] | 0.74 |
| CCCCOC(=O)c1ccc(O)cc1 [Butylparaben] | -0.41 |
| CCOC(=O)C1=C(COCCN)NC(C)=C(C(=O)OC)C1c1ccccc1Cl (stereo not given) [Amlodipine Besylate] | 5.98 |
| CCN(CC)CCNC(=O)c1cc(Cl)c(N)cc1OC [Metoclopramide] | 0.54 |
| Clc1ccc2c(N3CCN(CCCN4CCN(c5ccnc6cc(Cl)ccc56)CC4)CC3)ccnc2c1 [Piperaquine phosphate] | 0.63 |
| CCc1nc(N)nc(N)c1-c1ccc(Cl)cc1 [Pyrimethamine] | -0.3 |
| CN(Cc1ccc(C(C)(C)C)cc1)Cc1cccc2ccccc12 [Butenafine HCl] | -0.42 |
| COc1ccc(CC2c3cc(OC)c(OC)cc3CC[N+]2(C)CCC(=O)OCCCCCOC(=O)CC[N+]2(C)CCc3cc(OC)c(OC)cc3C2Cc2ccc(OC)c(OC)c2)cc1OC (stereo not given) [Atracurium Besylate] | 0.51 |
| O=C(c1ccccc1)c1ccc2n1CCC2C(=O)O (stereo not given) [Ketorolac] | -0.11 |
| CCCOc1ccc(C(=O)OCCN(CC)CC)cc1N [Proparacaine HCl] | -0.35 |
| C[C@@H](O)[C@H]1C(=O)N2C(C(=O)O)=C(S[C@@H]3CN[C@H](C(=O)Nc4cccc(C(=O)O)c4)C3)[C@H](C)[C@H]12 [Ertapenem sodium] | -0.62 |
| COc1cc([C@@H]2c3cc4c(cc3[C@@H](O[C@@H]3O[C@@H]5CO[C@@H](C)O[C@H]5[C@H](O)[C@H]3O)[C@H]3COC(=O)[C@H]23)OCO4)cc(OC)c1O [Etoposide] | 0.66 |
| NCC[C@H](O)C(=O)N[C@@H]1C[C@H](N)[C@@H](O[C@H]2O[C@H](CN)[C@@H](O)[C@H](O)[C@H]2O)[C@H](O)[C@H]1O[C@H]1O[C@H](CO)[C@@H](O)[C@H](N)[C@H]1O [Amikacin disulfate] | -0.68 |
| C[C@H]1COc2c(N3CCN(C)CC3)c(F)cc3c(=O)c(C(=O)O)cn1c23 [Levofloxacin] | -1.03 |

| SMILES | z-score of subpopulation abundance |
| --- | --- |
| Cc1nc(Nc2ccc(F)cc2)nc(N2CCc3ccccc3C2C)c1C (stereo not given) [Revaprazan Hydrochloride] | -0.32 |
| CS(=O)(=O)Nc1ccc([N+](=O)[O-])cc1Oc1ccccc1 [Nimesulide] | -0.08 |
| CCc1cc(C(N)=S)ccn1 [Ethionamide] | -0.28 |
| CCOc1cc(N)c(Cl)cc1C(=O)NCC1CN(Cc2ccc(F)cc2)CCO1 (stereo not given) [Mosapride] | 0.45 |
| COc1ccc2cc(C(=O)O)ccc2c1 [6-Methoxy-2-naphthoic acid] | 3.71 |
| O=C(Cn1cnnn1)N[C@@H]1C(=O)N2C(C(=O)O)=C(CSc3nncs3)CS[C@H]12 [Ceftezole sodium] | 0.32 |
| C/C=C\c1ccc(O)c(OC)c1 [Isoeugenol] | -0.07 |
| CN1C2CCCC1CC(NC(=O)c1nn(C)c3ccccc13)C2 (stereo not given) [Granisetron] | -0.1 |
| Cc1[nH]c(=O)c(C#N)cc1-c1ccncc1 [Milrinone] | -0.75 |
| CSCC1CN(/N=C/c2ccc([N+](=O)[O-])o2)C(=O)O1 (stereo not given) [Nifuratel] | 2.19 |
| CCCc1nn(C)c2c(=O)[nH]c(-c3cc(S(=O)(=O)N4CCN(C)CC4)ccc3OCC)nc12 [Sildenafil] | -1.11 |
| NCCNc1ccc(NCCN)c2c1C(=O)c1ccncc1C2=O [Pixantrone Maleate] | -2.2 |
| COc1cc(O)c(C(=O)Nc2nc(C(=O)NCCN(C(C)C)C(C)C)cs2)cc1OC [Acotiamide hydrochloride] | 0.13 |
| Cc1ccnc(NS(=O)(=O)c2ccc(N)cc2)n1 [Sulfamerazine] | 0.7 |
| CC(C)c1nc(N(C)S(C)(=O)=O)nc(-c2ccc(F)cc2)c1/C=C/[C@@H](O)C[C@@H](O)CC(=O)O [Rosuvastatin] | 3.7 |
| CCCCOc1cc(C(=O)OCCN(CC)CC)ccc1N [Oxybuprocaine HCl] | 1.25 |
| CN(CCOc1ccc(NS(C)(=O)=O)cc1)CCc1ccc(NS(C)(=O)=O)cc1 [Dofetilide] | -0.86 |
| COc1ccc(CNc2nc(N3CCC[C@H]3CO)ncc2C(=O)NCc2ncccn2)cc1Cl [Avanafil] | -0.87 |
| C[C@]12CC[C@@H]3c4ccc(O)cc4CC[C@H]3[C@@H]1CC[C@@H]2OC(=O)CCC1CCCC1 [Estradiol Cypionate] | 0.33 |
| C[N+]1(C)CCC(OC(=O)C(O)(c2ccccc2)C2CCCC2)C1 (stereo not given) [Glycopyrrolate] | 0.17 |
